Conditions in all cases: mRNA level, 48 h; actives raise or lower the signal
Read-out in experiment [1]: Bcl-2 (BID) gene, BID (gene 637)
The experiment is described as follows: LTEA_HepaRG_BID: Life Technologies and Expression Analysis (LTEA) Assay for Bcl-2 (BID) gene using HepaRG (AID 2283476). The essentials:
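Gene expression by qRT-PCR in HepaRG cells after 48 h exposure, duplicate wells, eight half-log concentrations topping at 100 uM in 0.5% DMSO. Normalized to ACTB, GAPDH, POLR2A; bidirectional fitting relative to DMSO.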

Read-out in the next experiment: Caspase-3 (Homo sapiens) (UniProt P42574)
Nature of the experiment: LTEA_HepaRG_CASP3: Life Technologies and Expression Analysis (LTEA) Assay for cysteine-aspartic acid protease (CASP3) using HepaRG (AID 2283477). Put shortly: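 In HepaRG liver cells dosed for 48 h at up to 100 uM (eight-point, duplicate), CASP3 expression changes are scored by qRT-PCR. Activity is fitted in both directions with 0.5% DMSO as baseline.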

Read-out in experiment [2]: Cytochrome P450 (CYP24A1), CYP24A1 (gene 1591)
The experiment is described as follows: LTEA_HepaRG_CYP24A1: Life Technologies and Expression Analysis (LTEA) Assay for Cytochrome P450 (CYP24A1) using HepaRG (AID 2283478). The essentials: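 Human liver HepaRG cultures receive each chemical for 48 h across an eight-point half-log series topping at 100 uM in 0.5% DMSO. Induction or suppression of CYP24A1 mRNA is scored relative to vehicle after housekeeping-gene normalization.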

Read-out in experiment [3]: Cytochrome P450 (CYP1A2), CYP1A2 (gene 1544)
The experiment is described as follows: LTEA_HepaRG_CYP1A2: Life Technologies and Expression Analysis (LTEA) Assay for Cytochrome P450 (CYP1A2) using HepaRG (AID 2283479). Put shortly: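 Assesses CYP1A2 mRNA in human HepaRG liver cells after 48 h chemical exposure at up to 100 uM. Values come from qRT-PCR with bidirectional curve fitting relative to DMSO.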

Read-out in experiment [4]: cysteine-aspartic acid protease (CASP8), CASP8 (gene 841)
Nature of the experiment: LTEA_HepaRG_CASP8: Life Technologies and Expression Analysis (LTEA) Assay for cysteine-aspartic acid protease (CASP8) using HepaRG (AID 2283480). The essentials: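 Differentiated HepaRG cells in serum-free induction medium, 48 h exposure, eight-point half-log series from 100 uM in 0.5% DMSO, duplicates. CASP8 mRNA by qRT-PCR, normalized to ACTB, GAPDH, POLR2A; bidirectional fit versus DMSO.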

Read-out in experiment [5]: Cytochrome P450 (CYP2B6), CYP2B6 (gene 1555)
Nature of the experiment: LTEA_HepaRG_CYP2B6: Life Technologies and Expression Analysis (LTEA) Assay for Cytochrome P450 (CYP2B6) using HepaRG (AID 2283481). The essentials: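 Using 48 h treatment of HepaRG cells in serum-free induction medium, concentrations spanned half-log steps from 100 uM in 0.5% DMSO vehicle. CYP2B6 mRNA induction or loss is scored by qRT-PCR against DMSO.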

Read-out in experiment [6]: Cytochrome P450 2C19 (Homo sapiens) (UniProt P33261)
The experiment is described as follows: LTEA_HepaRG_CYP2C19: Life Technologies and Expression Analysis (LTEA) Assay for CYP2C19 using HepaRG (AID 2283482). The essentials: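 Human HepaRG liver cells received test chemicals for 48 h (highest 100 uM, half-log dilutions in 0.5% DMSO). CYP2C19 mRNA induction or loss is read by multiplexed qRT-PCR and fitted in both directions versus vehicle.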

Read-out in a further experiment: CYP2C8 (gene 1558)
Nature of the experiment: LTEA_HepaRG_CYP2C8: Life Technologies and Expression Analysis (LTEA) Assay for CYP2C8 using HepaRG (AID 2283483). Put shortly: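 Differentiated HepaRG cells in serum-free induction medium exposed 48 h in duplicate to 8 half-log concentrations from 100 uM in 0.5% DMSO. CYP2C8 mRNA by qRT-PCR normalized to ACTB, GAPDH, POLR2A; bidirectional fit versus DMSO.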

Read-out in a further experiment: CYP2C9 (gene 1559)
Nature of the experiment: LTEA_HepaRG_CYP2C9: Life Technologies and Expression Analysis (LTEA) Assay for CYP2C9 using HepaRG (AID 2283484). Put shortly: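 Differentiated human HepaRG cells in serum-free induction medium were exposed 48 h to chemicals in 8-point half-log series from 100 uM (0.5% DMSO), in duplicate. CYP2C9 mRNA was measured by qRT-PCR, normalized to ACTB/GAPDH/POLR2A, with bidirectional fitting versus DMSO.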

Read-out in a further experiment: CYP2E1 (gene 1571)
Nature of the experiment: LTEA_HepaRG_CYP2E1: Life Technologies and Expression Analysis (LTEA) Assay for CYP2E1 using HepaRG (AID 2283485). Put shortly:
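HepaRG cells, plated 48 h, then exposed 48 h in serum-free induction medium to eight half-log concentrations from 100 uM in 0.5% DMSO, duplicate. CYP2E1 mRNA by qRT-PCR, normalized to ACTB/GAPDH/POLR2A; bidirectional fit versus DMSO.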

Read-out in the next experiment: CYP4A11 (gene 1579)
Nature of the experiment: LTEA_HepaRG_CYP4A11: Life Technologies and Expression Analysis (LTEA) Assay for CYP4A11 using HepaRG (AID 2283486). Put shortly: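 Readout is CYP4A11 mRNA induction or suppression (qRT-PCR, ACTB/GAPDH/POLR2A normalization) in human HepaRG cells after 48 h chemical treatment, concentrations to 100 uM in 0.5% DMSO, fitted bidirectionally against vehicle.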

Read-out in experiment [7]: Cytochrome P450 3A4 (Homo sapiens) (UniProt P08684)
The experiment is described as follows: LTEA_HepaRG_CYP3A4: Life Technologies and Expression Analysis (LTEA) Assay for CYP3A4 using HepaRG (AID 2283487). Put shortly: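 In a human hepatic line (HepaRG), duplicate wells were treated 48 h with up to 100 uM chemical in half-log dilutions. Endpoint: CYP3A4 mRNA induction or loss relative to 0.5% DMSO vehicle, by qRT-PCR.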

Read-out in experiment [8]: Pro-epidermal growth factor (Homo sapiens) (UniProt P01133)
The experiment is described as follows: LTEA_HepaRG_EGF: Life Technologies and Expression Analysis (LTEA) Assay for Epidermal growth factor (EGF) using HepaRG (AID 2283489). Put shortly:
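EGF expression changes in human HepaRG cells are scored by bidirectional fitting relative to 0.5% DMSO controls. Chemicals are tested at eight half-log concentrations up to 100 uM for 48 h in serum-free induction medium.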

Read-out in experiment [9]: Early growth response protein 1 (EGR1) transcription factor, EGR1 (gene 1958)
The experiment is described as follows: LTEA_HepaRG_EGR1: Life Technologies and Expression Analysis (LTEA) Assay for Early growth response protein 1 (EGR1) transcription factor using HepaRG (AID 2283490). Put shortly: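 Differentiated HepaRG cells in serum-free induction medium exposed 48 hours, duplicate, to 8 half-log concentrations up to 100 uM in 0.5% DMSO. EGR1 mRNA measured by TaqMan qRT-PCR, normalized to ACTB, GAPDH, POLR2A; bidirectional fit versus DMSO.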

Read-out in experiment [10]: Ezrin (EZR), EZR (gene 7430)
Nature of the experiment: LTEA_HepaRG_EZR: Life Technologies and Expression Analysis (LTEA) Assay for Ezrin (EZR) using HepaRG (AID 2283491). Put shortly:
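Gain or loss of EZR mRNA is scored relative to 0.5% DMSO in human HepaRG cultures treated 48 h with test chemicals in duplicate, eight half-log concentrations from 100 uM.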

Read-out in another experiment: CYP3A5 (gene 1577)
Nature of the experiment: LTEA_HepaRG_CYP3A5: Life Technologies and Expression Analysis (LTEA) Assay for CYP3A5 using HepaRG (AID 2283493). The essentials:
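HepaRG cells, plated 48 h then in serum-free induction medium, dosed in duplicate for 48 h with eight half-log concentrations up to 100 uM in 0.5% DMSO. Gene mRNA by Fluidigm TaqMan qRT-PCR, normalized to ACTB, GAPDH, POLR2A.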

Read-out in experiment [11]: Fatty Acid-Binding Protein 1 (FABP1), FABP1 (gene 2168)
Nature of the experiment: LTEA_HepaRG_FABP1: Life Technologies and Expression Analysis (LTEA) Assay for Fatty Acid-Binding Protein 1 (FABP1) using HepaRG (AID 2283494). The essentials:
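Differentiated human HepaRG cells exposed 48 h in serum-free induction medium to eight half-log concentrations up to 100 uM (0.5% DMSO), duplicate. FABP1 mRNA by qRT-PCR, normalised to ACTB, GAPDH, POLR2A; bidirectional fitting against DMSO.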

Read-out in experiment [12]: Cytochrome P450 4A22 (Homo sapiens) (UniProt Q5TCH4)
Nature of the experiment: LTEA_HepaRG_CYP4A22: Life Technologies and Expression Analysis (LTEA) Assay for Cytochrome P450 4A22 (CYP4A22) using HepaRG (AID 2283495). The essentials: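 Cryopreserved HepaRG cells, plated and cultured 48 h, then switched to serum-free induction medium and treated 48 h (duplicates, up to 100 uM, half-log steps, 0.5% DMSO). Expression change of CYP4A22 was fitted bidirectionally against vehicle.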

Read-out in experiment [13]: DNA damage-inducible transcript 3 (DDIT3), DDIT3 (gene 1649)
Nature of the experiment: LTEA_HepaRG_DDIT3: Life Technologies and Expression Analysis (LTEA) Assay for DNA damage-inducible transcript 3 (DDIT3) using HepaRG (AID 2283488). Put shortly: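 HepaRG cells, 48 h after plating, exposed 48 h in serum-free induction medium to 8 half-log concentrations up to 100 uM in 0.5% DMSO, in duplicate. DDIT3 mRNA measured by TaqMan qRT-PCR, normalized to ACTB, GAPDH and POLR2A. Fitted bidirectionally against DMSO.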

Activity calls are given as the source filed them. The calls were made as follows: active = hit-call score of the fitted dose curve at least 0.9, where 1 is the maximum; inactive = score below 0.9.

Caspase-3 (Homo sapiens), sequence (P42574 whole entry, looked up): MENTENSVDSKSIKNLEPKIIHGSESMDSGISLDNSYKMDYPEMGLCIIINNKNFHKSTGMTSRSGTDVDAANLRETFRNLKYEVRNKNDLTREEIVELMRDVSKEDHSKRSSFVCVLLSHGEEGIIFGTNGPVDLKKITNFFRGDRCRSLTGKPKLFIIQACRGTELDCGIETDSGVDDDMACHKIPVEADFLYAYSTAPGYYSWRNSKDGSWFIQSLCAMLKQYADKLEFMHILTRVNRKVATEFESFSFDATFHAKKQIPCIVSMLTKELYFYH
Cytochrome P450 2C19 (Homo sapiens), sequence (P33261 whole entry, looked up): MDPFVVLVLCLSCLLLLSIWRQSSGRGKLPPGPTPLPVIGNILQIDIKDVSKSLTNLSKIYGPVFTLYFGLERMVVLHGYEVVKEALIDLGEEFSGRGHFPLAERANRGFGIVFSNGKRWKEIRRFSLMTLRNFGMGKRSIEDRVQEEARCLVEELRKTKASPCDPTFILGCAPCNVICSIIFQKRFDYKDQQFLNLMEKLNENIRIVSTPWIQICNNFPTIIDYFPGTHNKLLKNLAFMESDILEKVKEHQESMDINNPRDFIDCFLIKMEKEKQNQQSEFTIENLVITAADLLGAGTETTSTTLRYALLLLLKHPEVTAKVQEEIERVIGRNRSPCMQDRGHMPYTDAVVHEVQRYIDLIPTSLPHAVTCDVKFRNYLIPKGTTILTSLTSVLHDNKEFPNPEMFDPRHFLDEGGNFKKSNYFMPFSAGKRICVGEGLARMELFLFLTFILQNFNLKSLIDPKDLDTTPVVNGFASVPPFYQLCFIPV
Cytochrome P450 3A4 (Homo sapiens), sequence (P08684 whole entry, looked up): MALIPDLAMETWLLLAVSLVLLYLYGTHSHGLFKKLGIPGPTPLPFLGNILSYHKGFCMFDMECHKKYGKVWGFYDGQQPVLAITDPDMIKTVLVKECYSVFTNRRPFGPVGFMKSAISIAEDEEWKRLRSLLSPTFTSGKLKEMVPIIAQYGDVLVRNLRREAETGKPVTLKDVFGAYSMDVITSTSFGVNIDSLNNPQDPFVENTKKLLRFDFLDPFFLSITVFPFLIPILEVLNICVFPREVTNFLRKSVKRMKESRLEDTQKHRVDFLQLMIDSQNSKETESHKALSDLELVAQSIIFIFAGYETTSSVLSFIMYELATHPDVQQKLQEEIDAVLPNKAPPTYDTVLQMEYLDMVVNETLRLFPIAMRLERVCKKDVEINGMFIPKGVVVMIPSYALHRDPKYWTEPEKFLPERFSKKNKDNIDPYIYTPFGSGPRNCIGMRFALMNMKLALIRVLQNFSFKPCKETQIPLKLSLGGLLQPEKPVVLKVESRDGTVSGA

Regarding `N#Cc1c(Cl)cccc1Cl`, the molecule was classed as inactive (in experiment [1]; in the experiment with Caspase-3 (Homo sapiens); in [2]; in experiment [3]; in [4]; in experiment [6]). Also, the molecule was classed as inactive (with CYP2C8 (gene 1558); with CYP2C9 (gene 1559); with CYP2E1 (gene 1571); with CYP4A11 (gene 1579); in experiment [7]; in experiment [8]). Besides, the molecule was classed as inactive (in experiment [9]; in experiment [10]; with CYP3A5 (gene 1577); in [11]; in experiment [12]). Further, the AC50 in experiment [5] is 12.1 µM (active).
For the molecule `Nc1c(Cl)c(Cl)nc(C(=O)O)c1Cl`, the call (in experiment [1]; with Caspase-3 (Homo sapiens); in experiment [2]; in experiment [4]; in experiment [5]; in experiment [6]) was inactive. Besides, the result (with CYP2C8 (gene 1558); with CYP2C9 (gene 1559); with CYP2E1 (gene 1571); in the experiment with CYP4A11 (gene 1579); in experiment [7]; in experiment [13]) was inactive. In addition, the molecule was called inactive (in experiment [8]; in experiment [10]; with CYP3A5 (gene 1577); in [11]; in [12]). The AC50 in experiment [3] is 50 µM (active).
Take `Nc1cnn(-c2ccccc2)c(=O)c1Cl`: the molecule was classed as inactive (in [1]; with Caspase-3 (Homo sapiens); in experiment [2]; in [4]; in experiment [6]; with CYP2C8 (gene 1558)). Besides, the molecule was classed as inactive (in the experiment with CYP2C9 (gene 1559); with CYP4A11 (gene 1579); in experiment [13]; in experiment [8]; in [10]; with CYP3A5 (gene 1577)). Further, the result in [11] and in experiment [12] was inactive. For the same molecule, the AC50 was 80.6 µM (active) in experiment [3], 17.1 µM (active) in experiment [5], 9.92 µM (active) in the experiment with CYP2E1 (gene 1571) and 17.6 µM (active) in experiment [7].
As for `Cn1c(-c2ccccc2)cc(-c2ccccc2)[n+]1C`, the AC50 was 80 µM (active) in experiment [1]; 50 µM (active) with Caspase-3 (Homo sapiens); 13.2 µM (active) in [3]; 89.2 µM (active) in experiment [4]; 11.3 µM (active) in [5]; 50 µM (active) in experiment [6]. The AC50 was 13.5 µM (active) in the experiment with CYP2C8 (gene 1558); 19.5 µM (active) with CYP2C9 (gene 1559); 24.5 µM (active) with CYP2E1 (gene 1571); 20.3 µM (active) with CYP4A11 (gene 1579); 50 µM (active) in [7]; 13.5 µM (active) in experiment [13]. Also, the AC50 is 81.3 µM (active) in [8], 79 µM (active) with CYP3A5 (gene 1577), 21.9 µM (active) in [11] and 24 µM (active) in experiment [12]. Further, the molecule was classed as inactive in experiment [2] and in [10].

The AC50 is the concentration at which the activity in the assay is half-maximal.
